From PubChem
SMN2 splice enh: SMN2 splice variant enhancement; Potency, µM (highest dose often 46.1 µM), actives largely listed as activators; AID 1458; HEK293 SMN2-luciferase splicing reporter, luminescence, 30-36 h; actives 2.8% (n = 210,000); further: nearly all actives have a fitted effect of over 55% in size
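HEK293 cells carry an SMN2 minigene-luciferase reporter in which exon 7 inclusion puts luciferase in frame. Cells were seeded at 2000 cells/well, attached for 10-12 hours, then exposed to compounds for 30-36 hours at 37C before ONE-Glo luminescence.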
FLuc counter: inhibits or activates purified firefly luciferase, miR-21 counter-screen | purified FLuc, Km substrates, luminescence inhibition | actives 6.9% (n = 360,000) | P08659 | Potency, µM (top dose mostly 57.5 µM), usual class: inhibitors; further: nearly all actives have a fitted effect of over 55% in size
Target sequence (P08659 whole entry, looked up): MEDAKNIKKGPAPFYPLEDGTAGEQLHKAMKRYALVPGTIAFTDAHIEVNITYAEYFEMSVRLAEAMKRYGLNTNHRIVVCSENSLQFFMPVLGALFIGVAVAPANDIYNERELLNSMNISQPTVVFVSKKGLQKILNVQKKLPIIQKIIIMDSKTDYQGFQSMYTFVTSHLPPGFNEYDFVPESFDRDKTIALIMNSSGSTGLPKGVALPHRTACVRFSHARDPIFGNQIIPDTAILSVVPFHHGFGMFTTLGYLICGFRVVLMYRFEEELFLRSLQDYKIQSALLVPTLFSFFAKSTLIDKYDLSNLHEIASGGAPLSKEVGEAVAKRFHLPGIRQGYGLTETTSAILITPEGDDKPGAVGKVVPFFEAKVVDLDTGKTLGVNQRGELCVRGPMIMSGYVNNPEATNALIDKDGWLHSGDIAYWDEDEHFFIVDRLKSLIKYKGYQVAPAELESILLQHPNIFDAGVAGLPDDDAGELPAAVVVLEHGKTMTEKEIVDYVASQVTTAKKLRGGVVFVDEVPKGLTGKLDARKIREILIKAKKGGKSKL
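Biochemical qHTS of compounds, final roughly 60 µM downward over six points, against 10 nM purified firefly luciferase using Km concentrations of substrates (10 uM D-luciferin, 10 uM ATP) in Tris acetate pH 7.5 buffer; luminescence output.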
NPC1 promoter act: activators of NPC1 promoter. Huh7 NPC1 promoter luciferase reporter, 24 h. Potency, µM (doses to about 9.22 µM), usual class: activators. actives 2.4% (n = 320,000). AID 485313; further: nearly all actives have a fitted effect of over 60% in size
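Readout is luciferase luminescence, reflecting NPC1 promoter activation in stably transfected Huh7 cells after 24 h compound exposure at 37 °C in reduced-serum medium with 10% FBS.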
ELG1 repair inh: inhibitors of ELG1-dependent DNA repair in HEK293T cells. AID 504467. HEK293T ELG1-luciferase reporter, luminescence, 16 h; DNA damage induced by 5-fluorouridine. actives 2.3% (n = 330,000). Potency, µM (doses to about 46.1 µM), actives largely listed as inhibitors; further: nearly all actives have a fitted effect of over 55% in size
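Overnight (16 hr) co-exposure of 2,000 cells/well to 5-fluorouridine and compound at 37 °C preceded detection. Luciferase was quantified via ONE-Glo luminescence; loss of signal denotes inhibition.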
Rab9 promoter act: Rab9 promoter activation; Huh7 Rab9 promoter-luciferase reporter, luminescence, 24 h; Potency, µM (highest dose often 9.22 µM), most hits filed as activators; actives 2.8% (n = 320,000); AID 485297; further: nearly all actives have a fitted effect of over 60% in size
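Measured in stably transfected Huh7 cells bearing a Rab9 promoter–luciferase construct: 24 h compound treatment at 37 °C, followed by luminescence detection.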
ELG1 genotoxic: inducers of genotoxicity in HEK293T ELG1-luciferase cells; HEK293T ELG1-luciferase reporter, luminescence, 16 h; actives 1.3% (n = 330,000); Potency, µM (top dose mostly 46 µM), most hits filed as activators; further: nearly all actives have a fitted effect of over 60% in size
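HEK293T cells expressing luciferase-tagged ELG1 were exposed to compound or DMSO vehicle for 16 hr at 37 °C and 5% CO2. Luciferase activity was then measured with ONE-Glo after 30 min at room temperature.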
Hits are given with their value; [ ] = dose if it differs, or a comment. An excerpt weighted towards active compounds, which were near 9.2% of everything screened. The call rests on the fitted dose curve; in most records, active means well fitted curve in the direction sought with a large enough effect; inconclusive means small, poorly fitted or top-dose-only effect, or another doubt; inactive means no such curve, though single readings can be large; an effect the other way counts as inactive or inconclusive.

How did Cn1c(=O)[nH]c(=O)c2c1nc(N1CCN(c3ccccc3)CC1)n2CCSc1ncccn1 do in these assays?
SMN2 splice enh: inactive; FLuc counter: inactive; NPC1 promoter act: inactive; ELG1 repair inh: inconclusive; Rab9 promoter act: inactive; ELG1 genotoxic: inactive

What do the screens show for `COc1ccc(N2Cc3cccc(C(=O)O)c3C2=O)cc1`?
SMN2 splice enh: inactive; FLuc counter: inactive; NPC1 promoter act: inactive; ELG1 repair inh: inconclusive; Rab9 promoter act: inactive; ELG1 genotoxic: inactive

What do the screens show for `CCC(C)(C)NC(=O)CN(Cc1ccc(F)cc1)C(=O)CCC(=O)Nc1ccccn1`?
FLuc counter: inactive; NPC1 promoter act: inactive; ELG1 repair inh: inactive; Rab9 promoter act: inactive; ELG1 genotoxic: inactive

What do the screens show for `CCOc1ccc(C(C)=O)cc1COC(=O)c1ccc2c(c1)NC(=O)CS2`?
NPC1 promoter act: inactive; ELG1 repair inh: 16.4µM; Rab9 promoter act: inactive; ELG1 genotoxic: inactive

Results for O=C(Oc1ccc(C(=S)N2CCOCC2)cc1)c1cccc(Cl)c1 ?
FLuc counter: inconclusive; NPC1 promoter act: inactive; ELG1 repair inh: inactive; Rab9 promoter act: inactive; ELG1 genotoxic: inactive

How did COc1cc2c(c(OC)c1)C(c1cccc(F)c1F)CC(=O)N2 (centres undefined) do in these assays?
SMN2 splice enh: inactive; FLuc counter: inactive

How did O=C(O)c1cc(N/N=C/c2ccc(N3CCOCC3)s2)ccc1Cl do in these assays?
SMN2 splice enh: inconclusive; FLuc counter: 7.6µM; NPC1 promoter act: inconclusive; ELG1 repair inh: inconclusive; Rab9 promoter act: 3.2µM; ELG1 genotoxic: inconclusive

How did CSc1nsc(SCC(=O)N2CCCCC2)n1 do in these assays?
SMN2 splice enh: inactive; FLuc counter: inactive; NPC1 promoter act: inactive; ELG1 repair inh: inconclusive; Rab9 promoter act: inactive; ELG1 genotoxic: inconclusive

How did Cc1ccccc1NC(=O)c1c(NC(=O)C(F)(F)F)sc2c1CCCCC2 do in these assays?
SMN2 splice enh: inactive; FLuc counter: 10.7µM

How did COc1ccc(-c2cnnc(N/N=C/c3ccc(-c4ccc([N+](=O)[O-])cc4)o3)n2)cc1 do in these assays?
SMN2 splice enh: inactive; FLuc counter: inactive; NPC1 promoter act: inactive; ELG1 repair inh: inconclusive; Rab9 promoter act: inactive; ELG1 genotoxic: inactive

How did CCc1noc(C)c1C(=O)NNC(=O)COc1cc(C)ccc1C do in these assays?
FLuc counter: inactive; NPC1 promoter act: inactive; ELG1 repair inh: inconclusive; Rab9 promoter act: inactive; ELG1 genotoxic: inactive

How did COc1ccc2[nH]c3c(c2c1)CCN1C(=O)C(CC(=O)NC(C)(C)C)C[C@H](C(=O)N2CCCCC2)[C@@]31CCc1ccccc1 (some centres undefined) do in these assays?
ELG1 repair inh: inconclusive; ELG1 genotoxic: inactive

Results for C[C@]12CCC3c4ccc(O)cc4CCC3[C@@H]1CCC2=O (some centres undefined) ?
SMN2 splice enh: inactive

Results for CCOc1cccc(C2c3c(-c4cc(C)ccc4O)n[nH]c3C(=O)N2Cc2ccco2)c1 (centres undefined) ?
SMN2 splice enh: inactive; FLuc counter: inactive

What do the screens show for `O=C(C1CCC(CNS(=O)(=O)c2cccs2)CC1)N1CCN(c2ccc(F)cc2)CC1` (centres undefined)?
FLuc counter: inactive; NPC1 promoter act: inactive; ELG1 repair inh: 9.2µM; Rab9 promoter act: inactive; ELG1 genotoxic: inactive

Results for Nc1c(N)c2ccccc2oc1=O ?
SMN2 splice enh: inactive; FLuc counter: inactive; NPC1 promoter act: inactive; ELG1 repair inh: inconclusive; Rab9 promoter act: inactive; ELG1 genotoxic: inactive

What do the screens show for `C=CCc1c(C)nc(SC)nc1Nc1ccc(C(C)=O)cc1`?
SMN2 splice enh: inactive; FLuc counter: inconclusive; NPC1 promoter act: inactive; ELG1 repair inh: 7.3µM; Rab9 promoter act: inconclusive; ELG1 genotoxic: inactive

How did O=C(Cc1ccsc1)NNC(=O)c1cccc(Cl)c1 do in these assays?
FLuc counter: inactive; NPC1 promoter act: inactive; ELG1 repair inh: inactive; Rab9 promoter act: inactive; ELG1 genotoxic: inactive

Results for Cc1sc2nc(CN3CCN(c4ccc(O)cc4)CC3)[nH]c(=O)c2c1C ?
FLuc counter: inactive; NPC1 promoter act: inconclusive; ELG1 repair inh: 21µM; Rab9 promoter act: inactive; ELG1 genotoxic: inactive
